# From PubChem
# ST2 IL33 inh – blocks human ST2 binding to IL-33; Q01638; AlphaLISA ST2-Fc/biotin-IL-33 interaction, 1 h; AID 1259354; inhibition, % for hits at 17 µM; 78,000 compounds, 2.3% hits; in the data active = inhibition above about 30%
# Target sequence (Q01638 whole entry, looked up): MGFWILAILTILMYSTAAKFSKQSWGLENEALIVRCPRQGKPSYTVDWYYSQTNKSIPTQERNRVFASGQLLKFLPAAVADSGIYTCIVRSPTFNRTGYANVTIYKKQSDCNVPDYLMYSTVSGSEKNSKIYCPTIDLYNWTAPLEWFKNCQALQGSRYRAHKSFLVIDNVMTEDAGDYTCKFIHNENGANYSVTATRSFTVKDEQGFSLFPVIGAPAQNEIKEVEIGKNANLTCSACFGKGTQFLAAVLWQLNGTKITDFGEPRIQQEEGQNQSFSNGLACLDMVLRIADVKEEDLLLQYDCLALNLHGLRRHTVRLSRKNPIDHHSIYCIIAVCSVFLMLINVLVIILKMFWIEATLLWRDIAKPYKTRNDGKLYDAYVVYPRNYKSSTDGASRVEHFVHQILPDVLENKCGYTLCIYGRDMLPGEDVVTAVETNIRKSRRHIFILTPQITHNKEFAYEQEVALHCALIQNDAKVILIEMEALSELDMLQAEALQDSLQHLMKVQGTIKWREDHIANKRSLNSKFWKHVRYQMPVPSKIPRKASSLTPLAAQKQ
# Numbers without * were called inactive; i = inactive. The entries come from a sample that favours hits as a whole.
SMILES,ST2 IL33 inh
CCOc1cccc(C(=O)Nc2ccc(C)cc2[N+](=O)[O-])c1,i
Cc1nc2c(C(=O)NCCCN3CCCC3)cnn2c(C)c1Cc1ccccc1,i
COc1cccc(C(=O)Nc2ccccc2C(=O)NC2CCCCC2)c1,i
COc1cccc(/C=C2\C(=O)N(c3cccc(Cl)c3)N=C2C)c1,i
CC(C)(C)n1cnc2cc(NCc3ccc(Cl)cc3Cl)ccc21,i
Cc1ccc(-c2nc3cc(Cl)ccc3o2)cc1NC(=O)c1ccco1,i
Cc1ccc(NC(=O)N2Cc3[nH]cnc3C[C@H]2c2nc(-c3ccc4ccccc4c3)no2)cc1,i
O=[N+]([O-])c1cccc(C=Nc2ccc(-c3nc4ncccc4o3)cc2)c1O,i
CN(CCCC(=O)O)c1nc(-c2cccc([N+](=O)[O-])c2)cs1,i
Cc1cccc(N(CC(=O)NC2CCCC2)S(C)(=O)=O)c1C,i
Cc1oc(-c2cccs2)nc1CN1CCCC(C(=O)NCc2ccco2)C1 (centres undefined),i
O=C(C[C@@H]1CCNC[C@@H]1Cc1cc(COc2ccccc2)on1)N1CCOCC1,i
CCC(CC)C(=O)Nc1ccc(Nc2nc(C)cc(Nc3ccccc3)n2)cc1,i
COc1ccc(C2=NNC(c3ccccc3)C2)c(O)c1 (centres undefined),i
CCC(C)NC(=O)Cn1cnc2sc(C)c(S(=O)(=O)N3CC(C)CC(C)C3)c2c1=O (centres undefined),i
COc1ccc2c(c1)N(C(=O)C(C)N1C(=O)c3ccccc3C1=O)C(C)(C)C=C2C (centres undefined),i
CC(=O)C(=C(C)O)c1nc2ccccc2[nH]1,i
CC(=O)c1ccc(N2N=C(C)/C(=C/c3ccc(-c4cccc([N+](=O)[O-])c4)o3)C2=O)cc1,i
N[C@@H](Cc1c[nH]c2ccccc12)C(=O)O,i
COc1ccccc1Oc1ncccc1CNC(=O)CN1CCCC1=O,i
Cc1ccc(-n2nc3ccc(NC(=O)c4ccccc4F)cc3n2)cc1,i
CCc1ccc(N2N=C(C)/C(=C/c3ccc(N(C)C)cc3)C2=O)cc1,42%*
CN(C(=O)c1noc2c1CCCC2)c1ccccc1,i
COc1ccc(-c2cc(N3CCN(S(=O)(=O)c4ccc(CC(C)C)cc4)CC3)ncn2)cc1,i
Cc1ccc(-c2csc(/C(C#N)=C/c3cccs3)n2)cc1,64%*
SMILES,ST2 IL33 inh
CCCCOc1ccc(/C=c2\sc3nc(=O)c(C)nn3c2=O)cc1OC,i
CCCCn1c2ccccc2c2nnc(SCC(=O)NCc3ccco3)nc21,i
C/C(=C\c1cc(Cl)ccc1O)CN(C)Cc1noc(C)n1,i
O=[N+]([O-])c1ccc(N2CCN(Cc3ccccc3)CC2)c(S(=O)(=O)N2CCOCC2)c1,i
COCC(=O)Nc1ccccc1-c1ccc(C(C)C)cc1,i
O=C(ON1C(=O)c2ccccc2C1=O)c1ccc([N+](=O)[O-])cc1,i
COc1ccc(C(=O)Nc2sc3c(c2C(N)=O)CCCC3)cc1[N+](=O)[O-],31%*
Cc1cc2n(c1)CCn1c(C)ccc1-2,63%*
COc1ccc(NC2=CC(=NS(=O)(=O)c3ccc(Cl)cc3)c3ccccc3C2=O)cc1,93%*
Cc1ccc(NC(=O)c2cc3cc([N+](=O)[O-])ccc3oc2=O)cc1Cl,i
c1ccc(Oc2ccc(-n3nnnc3N3CC(c4ccncc4)C3)cc2)cc1,i
COc1ccc(/C=C2/c3cc(C)ccc3-c3ncccc32)cc1,31%*
Cc1cc(N(C)C)nc(Nc2ccc(NC(=O)c3c(F)cccc3F)cc2)n1,i
Cc1nc(-c2ccncc2)ncc1C(C)NC(=O)c1ncoc1C1CC1 (centres undefined),i
COc1ccc(-c2noc([C@@H]3Cc4nc[nH]c4CN3C(=O)Nc3ccc(Cl)cc3)n2)cc1,i
Cc1ccc(C2=NNC3(S2)C(=O)Nc2ccc(C)cc23)cc1 (centres undefined),44%*
CC(Sc1nc2c(c(=O)n1-c1ccc(F)cc1)SCC2)c1ccccc1 (centres undefined),i
COc1ccc(/C=C2\C(=O)N(c3cccc(Cl)c3)N=C2C)cc1Br,i
Cc1ccc(C(=O)N2CCCC(CCc3ccc(F)c(F)c3)C2)cc1O (centres undefined),i
COc1ccc(NC(=O)CCCn2nc(C)c([N+](=O)[O-])c2C)cc1,i
O=C(CSc1nc2c(c(=O)n1-c1ccc(Cl)cc1)SCC2)N1CCc2ccccc21,i
Cc1cc(C)c(/C=C/C(=O)c2cccs2)c(C)c1,44%*
CC(C)c1cc(NCc2cccnc2N2CCCC(O)C2)nc(C(F)(F)F)n1 (centres undefined),i
CC(=O)c1ccc(NC(=O)c2cc(-c3ccc4c(c3)OCO4)on2)cc1,31%*
COc1cc2c(cc1OC)CN(C(=O)CC1C(=O)NCCN1Cc1ccccn1)CC2 (centres undefined),i
O=C(NCc1cccnc1)c1ccc2nc3cc(Cl)ccc3c(=O)n2c1,i
COc1ccccc1N/C=C(\C#N)c1nc(-c2ccc3c(c2)OCO3)cs1,41%*
Cc1ccc(C(=O)Nc2nc(-c3ccccc3)cs2)c(Cl)c1,i
CN(C)c1nccnc1Oc1ccccc1CN1CCOCC1,i
CN(C)c1ccc(/C=C(\C#N)c2ccc([N+](=O)[O-])cc2)cc1,i
